# Screens from PubChem BioAssay.
# Shown are actives, neighbours in structure and some others; about 1.5% of the full set was active somewhere.
# VCAM1 TNFa inh: reduces TNF alpha induced VCAM1 expression in HUVEC. HUVEC TNFa-induced VCAM-1 immunofluorescence, high-content imaging. inhibition, % at 2 µM. 95,000 tested, 0.48% active. AID 802;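 active = inhibition above the batch mean plus 3 SD, with images confirmed as a hit by eye, cut at about 37% in these data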
# IL1B NFkB pot: enhances IL-1B driven NFkB nuclear translocation. activation, % at 2 µM. HUVEC IL-1B NFkB p65 nuclear translocation imaging. AID 819. 94,000 tested, 0.3% active;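 active = activation above 40%, about the mean plus 3 SD, also judged a hit on visual image review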;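 also: percent activation is computed from the nuclear over cytoplasmic p65 intensity ratio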
# HUVEC tox TNFa: toxic to HUVEC cells under TNF alpha stimulation. HUVEC TNFalpha-stimulated, Hoechst cell count, imaging. cell count reduction, % at 2 µM. 93,000 tested, 0.17% active;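 active = cell count reduction exceeding the screen mean by over 5 SD, scaled to untreated wells per plate, cut at about 78% in these data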;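 also: cells counted after 24 h of TNF alpha exposure following the 1 h pretreatment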
# IL1B NFkB inh: blocks IL-1B driven NFkB nuclear translocation in HUVEC cells | inhibition, % at 2 µM | HUVEC IL-1B NFkB p65 nuclear translocation imaging | AID 796 | 94,000 tested, 0.43% active;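 active = inhibition above about 30% together with a positive call from visual inspection of the well image, limit read from the data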;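 also: nuclear over cytoplasmic p65 intensity ratio measured by imaging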
# HUVEC tox IL1B: toxic to HUVEC cells under IL-1B stimulation; HUVEC cell count loss, Hoechst imaging, IL-1B stimulated; cell count reduction, % at 2 µM; 94,000 tested, 0.41% active;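 active = cell count reduction more than 3 SD above the screen-wide mean, cut at about 70% in these data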
# A number is an active result; . = inactive; / = no result given.
SMILES,VCAM1 TNFa inh,IL1B NFkB pot,HUVEC tox TNFa,IL1B NFkB inh,HUVEC tox IL1B
CCN1/C(=C\C=C\C2=[N+](CC)c3ccccc3C2(C)C)C(C)(C)c2ccccc21,88,.,.,.,.
CCCC(=O)NC(Oc1ccccc1Cl)C(Cl)(Cl)Cl (stereo unspecified),.,/,.,/,/
O=C(c1cccn2c(=O)c3ccc(Cl)cc3nc12)N1CCC2(CC1)OCCO2,.,.,.,.,.
Cc1nc2sccc2c(=O)n1-c1ccccc1Cl,.,.,.,.,.
C=C1C(O)(c2ccccc2)C2CC[N+]1(C)CC2 (stereo unspecified),.,.,.,.,.
CCCCn1c(=O)c(C(=O)Nc2cnccn2)c(O)c2ccccc21,.,.,.,.,.
O=C1C2CCCN2C(c2ccncc2)N1c1ccc(Cl)c(Cl)c1 (stereo unspecified),.,.,.,.,.
CC(=O)OC1N=C(c2ccccc2)c2cc(Br)ccc2N(C)C1=O (stereo unspecified),.,.,.,.,.
O=C(COc1ccc(Cl)cc1)N1CCN(Cc2ccccc2)CC1,.,43,.,.,.
CC(C)CCn1c(=O)c(C(=O)Nc2ccccc2S(N)(=O)=O)c(O)c2ccccc21,.,.,.,39,.
O=C(CNS(=O)(=O)c1ccc(Br)s1)N1CCC2(CC1)OCCO2,.,43,.,.,.
OC(Cn1c2ccccc2c2ccccc21)C[n+]1cccc2ccccc21 (stereo unspecified),.,.,.,.,.
O=C(Nc1ccc(Cl)cc1C(=O)c1ccccc1Cl)c1ccco1,.,.,.,.,.
CCCNS(=O)(=O)c1ccc(OCC(=O)N2CCN(Cc3ccc4c(c3)OCO4)CC2)cc1,.,.,.,.,.
CC(C)NS(=O)(=O)c1ccc(OCC(=O)N2CCN(Cc3ccccc3)CC2)cc1,.,.,.,.,.
O=c1c2ccccc2nc(-c2ccco2)n1-c1ccccn1,.,.,.,.,.
CC(N)Cc1c[nH]c2ccc(Cl)cc12 (stereo unspecified),39,/,.,/,/
CC(C)OCCCNC(=O)c1c(N)n(CC2CCCO2)c2nc3ccccc3nc12 (stereo unspecified),.,.,.,97,90
O=C1C2CCCN2C(c2cccnc2)N1c1ccc(Cl)c(Cl)c1 (stereo unspecified),75,.,.,.,.
CN1C(=O)c2ccccc2Sc2ccc(C(=O)N3CCC4(CC3)OCCO4)cc21,.,157,.,.,.
CC(c1ccccc1F)n1cc(C(=O)Nc2ccc3nc[nH]c3c2)nn1 (stereo unspecified),.,.,80,.,.
CCCNS(=O)(=O)c1ccc(OCC(=O)N2CCN(C)CC2)cc1,.,.,.,.,88
CCN(CC)CCN=Cc1c(O)n(CCC2=CCCCC2)c(=O)[nH]c1=O,.,.,.,.,89
CCC12C=CCN3CCC4(c5cc(Br)c(OC)cc5N(C)C4C(O)(C(=O)OC)C1OC(C)=O)C32 (stereo unspecified),.,40,.,.,.
COC(=O)c1c(C)[nH]c(C(=O)C(Cc2ccccc2)N(C)C)c1C (stereo unspecified),.,/,.,/,/
O=C(c1ccc(CNS(=O)(=O)c2ccccc2)cc1)N1CCC2(CC1)OCCO2,.,.,.,.,.
O=c1c2ccccc2nc(-c2ccco2)n1-c1cccnc1,.,.,.,.,84
COc1ccc(CCNCc2ccccn2)cc1OC,.,.,.,36,.
